Reference: PubChem BioAssay (NCATS)
Records with an inconclusive call do not appear. Where a call stands in place of a potency, no number is given. The source made the active and inactive calls. Unless noted, calls follow the shape of the dose curve; as a rule, active = well fitted curve in either direction with a large enough effect (not every such curve was filed as active); inconclusive = small, poorly fitted or top-dose-only effect, or another doubt; inactive = flat fitted curve, though single readings scatter.

Target: Mitogen-activated protein kinase 10 (Mus musculus) (UniProt Q61831)
Experiment: JNK3 AlphaScreen Assay (AID 530);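 also: kinase came from lysate of stimulated human HepG2 cells; signal reports phosphorylation of biotinylated GST-cJun 1-79 at Ser73 with 10 µM ATP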
Conditions: JNK3 lysate, c-Jun phosphorylation; series mostly up to 57.1 µM
Procedure, shortened: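 qHTS format: compounds tested as titrations against IL-1beta/TNF-alpha-activated HepG2 lysate JNK3 with biotin-GST-cJun substrate and 10 uM ATP at room temperature. Loss of anti-phospho-cJun AlphaScreen signal indicates inhibition.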

| SMILES | Potency |
| --- | --- |
| COc1ccccc1-c1nc(NCc2cccs2)c2ccccc2n1 | inactive |
| COc1ccc(CNc2ncncc2-c2ccoc2)c(OC)c1 | inactive |
| CCNc1ncc2nc(-c3cccs3)c(=O)n(C[C@H]3CCCO3)c2n1 | inactive |
| CCNc1ncc2nc(C)c(=O)n(CCOC)c2n1 | inactive |
| c1ccc(CNc2nc(-c3ccoc3)nc3ccccc23)cc1 | inactive |
| c1csc(CNc2nc(-c3ccoc3)nc3ccccc23)c1 | inactive |
| N#Cc1cccc(-c2nc(NCc3cccs3)c3ccccc3n2)c1 | inactive |
| CN(Cc1ccco1)c1ncncc1-c1ccc2c(c1)OCO2 | inactive |
| CN(Cc1ccco1)c1ncncc1-c1cccnc1 | inactive |
| Cc1noc(C)c1-c1nc(N(C)C)c2ccccc2n1 | inactive |
| Cc1cnc(CNc2cc(-c3c(C)noc3C)ncn2)cn1 | inactive |
| CN(Cc1ccco1)c1nc(-c2ccc3c(c2)OCO3)nc2ccccc12 | inactive |
| N#Cc1cccc(-c2cncnc2NCCc2cnc[nH]2)c1 | inactive |
| O=c1c(-c2cccs2)nc2cncnc2n1-c1ccccc1 | inactive |
| COc1ccc(-c2nc3cnc(N4CCOCC4)nc3n(Cc3cccs3)c2=O)cc1 | inactive |
| COc1ccc2[nH]cc(CCNc3cc(-c4c(C)noc4C)ncn3)c2c1 | inactive |
| CS(=O)(=O)Nc1cccc(-c2cc(NCc3ccccc3)ncn2)c1 | inactive |
| COc1ccccc1-c1cncnc1NCc1ccccc1 | inactive |
| CCNc1ncc2nc(-c3cccs3)c(=O)n(-c3ccccc3)c2n1 | inactive |

| SMILES | Potency |
| --- | --- |
| COc1cccc(-c2nccc(NCc3cnc(C)cn3)n2)c1 | inactive |
| COc1ccc(CNc2ncncc2-c2ccc(N(C)C)cc2)c(OC)c1 | inactive |
| CN(C)C(=O)c1ccc(-c2ccc3ncnc(NCCN4CCOCC4)c3c2)cc1 | inactive |
| COCCn1c(=O)c(-c2cccc(F)c2)nc2cncnc21 | inactive |
| Cc1noc(C)c1-c1nccc(Nc2ccc(F)cc2)n1 | inactive |
| COc1ccccc1-c1cc(Nc2ccn[nH]2)ncn1 | inactive |
| Cc1cnc(CNc2nc(-c3ccccc3Cl)nc3ccccc23)cn1 | inactive |
| CCNc1ncc2nc(-c3cccc(C#N)c3)c(=O)n(CCC#N)c2n1 | inactive |
| c1ccc(CNc2ccnc(-c3cccnc3)n2)cc1 | inactive |
| CN(C)C(=O)c1ccc(-c2cncnc2N(C)Cc2ccco2)cc1 | inactive |
| COc1ccccc1-c1cc(Nc2ccc(F)cc2)ncn1 | inactive |
| CN(C)c1nc(-c2ccccc2C(F)(F)F)nc2ccccc12 | inactive |
| COc1ccccc1-c1nc(N(C)Cc2ccco2)c2ccccc2n1 | inactive |
| COc1cccc(-c2cncnc2NCc2cccs2)c1 | inactive |
| c1ccc(Nc2ncncc2-c2ccoc2)cc1 | inactive |
| COc1ccccc1CNc1ccnc(-c2c(C)noc2C)n1 | inactive |
| COCCn1c(=O)cnc2cnc(N(C)C)nc21 | inactive |
| Cc1cnc(CNc2ncnc3ccc(-c4ccc(C(=O)N(C)C)cc4)cc23)cn1 | inactive |
| COc1cccc(Cn2c(=O)cnc3cnc(Nc4ccccc4)nc32)c1 | inactive |

Target: 3',5'-cyclic-AMP phosphodiesterase 4B (Homo sapiens) (UniProt Q07343)
Experiment: qHTS Assay for Inhibitors of PDE-IV (AID 607; active = well fitted activation curve with a large enough effect in the main read-out, with a control signal flat, not every such curve was filed as active; also: potency is read from the fitted curve at half-maximal effect)
Conditions: HEK293 ACTOne CNG channel cells, membrane potential fluorescence; series mostly up to 22.9 µM
Procedure, shortened: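 ACTOne HEK293 cells carry a modified cAMP-gated CNG channel and express endogenous PDE4; plated 1000 cells/well, compounds up to 22.9 uM final. Membrane-potential dye fluorescence (ex 535/em 590) was read; parental cells received 10 uM forskolin + 100 uM RO 20-1724.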

Chain of 3',5'-cyclic-AMP phosphodiesterase 4B (Homo sapiens) (Q07343 whole entry, looked up): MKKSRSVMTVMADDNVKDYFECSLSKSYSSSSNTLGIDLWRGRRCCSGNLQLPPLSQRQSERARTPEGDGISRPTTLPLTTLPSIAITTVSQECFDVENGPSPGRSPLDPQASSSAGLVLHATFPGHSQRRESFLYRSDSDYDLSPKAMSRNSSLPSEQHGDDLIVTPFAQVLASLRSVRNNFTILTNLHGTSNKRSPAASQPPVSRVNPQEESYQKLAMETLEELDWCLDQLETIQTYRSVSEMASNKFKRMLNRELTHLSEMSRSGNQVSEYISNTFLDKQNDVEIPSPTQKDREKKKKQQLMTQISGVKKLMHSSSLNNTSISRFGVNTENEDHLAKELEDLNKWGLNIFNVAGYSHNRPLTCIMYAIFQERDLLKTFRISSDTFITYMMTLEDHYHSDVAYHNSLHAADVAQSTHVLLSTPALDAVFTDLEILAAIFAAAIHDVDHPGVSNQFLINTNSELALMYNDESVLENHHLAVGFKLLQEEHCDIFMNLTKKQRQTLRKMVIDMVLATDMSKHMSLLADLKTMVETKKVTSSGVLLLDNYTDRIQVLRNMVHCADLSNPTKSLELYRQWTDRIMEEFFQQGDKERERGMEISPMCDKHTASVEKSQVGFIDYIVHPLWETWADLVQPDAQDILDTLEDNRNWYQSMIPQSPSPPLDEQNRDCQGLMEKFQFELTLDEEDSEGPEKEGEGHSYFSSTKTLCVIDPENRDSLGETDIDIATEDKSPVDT

| SMILES | Potency |
| --- | --- |
| COc1ccc(CNc2ncncc2-c2ccoc2)c(OC)c1 | inactive |
| COc1ccccc1-c1nccc(NCc2cccnc2)n1 | inactive |
| CCNc1ncc2nc(C)c(=O)n(CCOC)c2n1 | inactive |
| CN(Cc1ccco1)c1ncncc1-c1cccnc1 | inactive |
| Cc1noc(C)c1-c1nc(N(C)C)c2ccccc2n1 | inactive |
| Cc1cnc(CNc2cc(-c3c(C)noc3C)ncn2)cn1 | inactive |
| N#Cc1cccc(-c2cncnc2NCCc2cnc[nH]2)c1 | inactive |
| COc1ccc(-c2nc3cnc(N4CCOCC4)nc3n(Cc3cccs3)c2=O)cc1 | 1580 nM (active) |
| COc1ccc2[nH]cc(CCNc3cc(-c4c(C)noc4C)ncn3)c2c1 | inactive |
| CS(=O)(=O)Nc1cccc(-c2cc(NCc3ccccc3)ncn2)c1 | inactive |
| COc1ccccc1-c1cncnc1NCc1ccccc1 | inactive |
| CN(C)C(=O)c1ccc(-c2ccc3ncnc(NCCN4CCOCC4)c3c2)cc1 | inactive |
| Cc1noc(C)c1-c1nccc(Nc2ccc(F)cc2)n1 | inactive |
| Cc1cnc(CNc2nc(-c3ccccc3Cl)nc3ccccc23)cn1 | inactive |
| CN(C)C(=O)c1ccc(-c2cncnc2N(C)Cc2ccco2)cc1 | inactive |
| CN(C)c1nc(-c2ccccc2C(F)(F)F)nc2ccccc12 | inactive |
| COCCn1c(=O)cnc2cnc(N(C)C)nc21 | inactive |
| COc1ccc(CNc2ccnc(-c3cccnc3)n2)c(OC)c1 | inactive |
| Cc1cnc(CNc2ncnc3ccc(-c4ccc(C(=O)N(C)C)cc4)cc23)cn1 | inactive |
| COc1cccc(Cn2c(=O)cnc3cnc(Nc4ccccc4)nc32)c1 | inactive |

Target: Cytochrome P450 3A4 (Homo sapiens) (UniProt P08684)
Experiment: qHTS Assay for Inhibitors and Substrates of Cytochrome P450 3A4 (AID 884; active = well fitted inhibition curve with a large enough effect; also: potency is read from the fitted curve at half-maximal effect; nearly all actives have a fitted effect of over 50% in size)
Conditions: recombinant CYP3A4, Luciferin-PPXE luminescence; series mostly up to 57.1 µM
Procedure, shortened: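 20 nM human CYP3A4 with 25 uM Luciferin-PPXE (at KM) in 200 mM KPO4, preincubated 10 min with compound; NADPH regeneration started a 60 min RT reaction. Luciferin detected by luminescence, normalized to 57 uM ketoconazole as full inhibition.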

Chain of Cytochrome P450 3A4 (Homo sapiens) (P08684 whole entry, looked up): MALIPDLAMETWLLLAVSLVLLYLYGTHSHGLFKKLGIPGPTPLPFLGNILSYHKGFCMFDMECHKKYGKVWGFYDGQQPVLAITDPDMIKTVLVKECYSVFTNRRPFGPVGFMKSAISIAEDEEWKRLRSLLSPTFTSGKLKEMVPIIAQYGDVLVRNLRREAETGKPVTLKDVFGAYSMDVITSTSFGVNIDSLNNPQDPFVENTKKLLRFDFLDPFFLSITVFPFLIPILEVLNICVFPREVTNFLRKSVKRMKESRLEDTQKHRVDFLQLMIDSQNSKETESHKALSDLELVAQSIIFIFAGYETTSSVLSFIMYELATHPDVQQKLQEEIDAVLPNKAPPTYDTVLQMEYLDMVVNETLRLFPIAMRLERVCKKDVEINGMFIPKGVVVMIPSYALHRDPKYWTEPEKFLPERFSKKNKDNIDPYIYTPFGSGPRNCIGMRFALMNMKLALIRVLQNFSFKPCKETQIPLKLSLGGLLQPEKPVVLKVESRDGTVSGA

| SMILES | Potency |
| --- | --- |
| COc1ccccc1-c1nccc(NCc2cccnc2)n1 | 2510 nM (active) |
| c1csc(CNc2nc(-c3ccoc3)nc3ccccc23)c1 | 7940 nM (active) |
| N#Cc1cccc(-c2nc(NCc3cccs3)c3ccccc3n2)c1 | 3980 nM (active) |
| CN(Cc1ccco1)c1ncncc1-c1ccc2c(c1)OCO2 | 1260 nM (active) |
| CN(Cc1ccco1)c1ncncc1-c1cccnc1 | 2510 nM (active) |
| CN(Cc1ccco1)c1nc(-c2ccc3c(c2)OCO3)nc2ccccc12 | 1580 nM (active) |
| COc1ccccc1-c1cncnc1NCc1ccccc1 | 251 nM (active) |
| COc1cccc(-c2nccc(NCc3cnc(C)cn3)n2)c1 | 6310 nM (active) |
| COc1ccc(CNc2ncncc2-c2ccc(N(C)C)cc2)c(OC)c1 | 199 nM (active) |
| COc1ccccc1-c1cc(Nc2ccn[nH]2)ncn1 | 3980 nM (active) |
| c1ccc(CNc2ccnc(-c3cccnc3)n2)cc1 | 631 nM (active) |
| COc1ccccc1-c1nc(N(C)Cc2ccco2)c2ccccc2n1 | 7940 nM (active) |
| COc1cccc(-c2cncnc2NCc2cccs2)c1 | 1580 nM (active) |
| c1ccc(Nc2ncncc2-c2ccoc2)cc1 | 2000 nM (active) |
| COc1ccccc1CNc1ccnc(-c2c(C)noc2C)n1 | 5010 nM (active) |
| COc1ccc(CNc2ccnc(-c3cccnc3)n2)c(OC)c1 | 631 nM (active) |
